This is a sample that favours compounds with a hit; in the whole collection about 20% have one here.
HCMV inh – blocks human cytomegalovirus replication; HFF cells, HCMV-luciferase reporter, 72 h; active compounds read low; activity change, negative = inhibition, % at 57.5 µM; 410,000 compounds, 4.5% hits; AID 1259415; in the data active = activity change below about -60%; inconclusive = no clear call, values can overlap the other calls; inactive = above about -39%; note: % is set by controls: 0 for no effect and ±100 for the full control effect
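Human foreskin fibroblasts infected with luciferase-reporter HCMV at MOI 1 PFU/cell, compounds at two doses. Luciferase measured 72 h post infection; normalized to buffer-only basal and Salinomycin (10uM) controls.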
Pf growth 96h – P. falciparum growth inhibition at 96 hours; P. falciparum luciferase reporter growth, 96 h; Potency, µM (top dose mostly 28.7 µM), for inactives: top-dose activity change, negative = inhibition, hits mostly inhibitors; 320,000 compounds, 6.9% hits; AID 504834; note: potency is the fitted concentration of half-maximal effect; % is set by controls: 0 for no effect and ±100 for the full control effect
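Infected RBCs, 2% Hct / 0.05% parasitemia final; luciferase-reporter P. falciparum; cpd 96 h, 37 C, 5% CO2; luciferase detection reagent; luminescence.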
Shiga toxin inh – blocks Shiga toxin action in Vero cells. Vero cells, Shiga toxin protein synthesis inhibition reporter. inhibition, % at 38.7 µM. 290,000 compounds, 9.2% hits. AID 2315; in the data active = inhibition mostly above about 28%, no sharp cut-off; inactive = mostly below about 43%; note: 0% is about no effect
Pf growth 48h – inhibits P. falciparum growth in the first generation, 48 h; P. falciparum luciferase growth in erythrocytes, 48 h; Potency, µM (top dose mostly 28.7 µM), inactives show at the top dose activity change, negative = inhibition, usual class: inhibitors; AID 504832; 310,000 compounds, 5.9% hits; note: potency is the fitted concentration of half-maximal effect; % is set by controls: 0 for no effect and ±100 for the full control effect
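Firefly luciferase activity from engineered P. falciparum reports growth; inhibitors lower the luminescent signal. Cultures contained 2% hematocrit erythrocytes at 0.1% final parasitemia.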
Cycloheximide cs – counter-screen hit for Shiga toxin inhibitors, cycloheximide; cell reporter, cycloheximide protein synthesis inhibition counterscreen; 300,000 compounds, 12% hits; AID 2314; max response, %; in the data active = max response mostly above about 13%, no sharp cut-off; inactive = mostly below about 14%; note: read at 38.3 µM for the half of the compounds with a filed dose; 0% is about no effect
Starred values were filed as active, the others as inactive; i = inactive; ? = inconclusive; / = not tested or not shown; [ ] = another dose, or the depositor's remark. Unless noted, calls come from the whole dose curve; as a rule, active = well fitted inhibition curve with a large enough effect; inconclusive = small, poorly fitted or top-dose-only effect, or another doubt; inactive = no such curve, though single readings can be large or run the other way.

SMILES	HCMV inh	Pf growth 96h	Shiga toxin inh	Pf growth 48h	Cycloheximide cs
Cn1cc(C=O)c2cc(S(=O)(=O)N3CCOCC3)ccc21	-13.3	-17.7%	-11.6	-7.2%	-4.2
Cc1ccc2oc(-c3ccc(Cl)cc3)c(O)c(=O)c2c1	-77*	/	/	/	/
CC1CCc2noc(NC(=O)c3ccccc3[N+](=O)[O-])c2C1 (stereo unspecified)	3.9	/	/	/	/
COc1cc(CN2CCC(C(=O)NC(c3ccc(-c4ccccc4)cc3)c3cnccn3)CC2)cc(OC)c1 (stereo unspecified)	7.5	/	/	/	/
COC(=O)c1ccc(NC(=O)c2cccnc2)cc1	-8.8	167.0%	/	43.2%	-1.7
CCCCC(CC)CNC(=O)c1[nH]c(C)c(C(C)=O)c1C (stereo unspecified)	-64.8*	?	3.4	/	0.2
O=S(=O)(c1ccccc1)c1nc(-c2cccs2)oc1SCc1ccccc1Cl	-12.9	/	/	/	/
Cc1ccc(-c2csc3ncnc(NCCC(=O)O)c23)cc1	-21.8	29.0%	-10.8	-91.7%	0.9
O=c1[nH]sc2ccccc12	-73.5*	-5.8%	-12.1	-7.0%	5.8
Cc1cc(C)c2c(N)c(C(=O)Nc3ccccc3F)sc2n1	27.3	45.8%	41.1*	141.4%	33.7*
CC(=O)Nc1nc(COc2ccc3ccccc3c2)cs1	8.4	122.6%	96.6*	/	52.5*
COc1ccc2nc(NC(=O)c3sc4nc(C)cc(C)c4c3N)sc2c1	-20.9	214.8%	76.3*	148.7%	36.0*
COC(=O)c1ccc(N=NNc2ccccc2)cc1	72.5	?	131.3*	109.4%	53.3*
O=C(O)c1ccc(CNS(=O)(=O)c2ccc(Oc3ccccc3Cl)cc2)cc1	8.5	?	-11.3	-5.2%	-1.3
O=C(COC(=O)C1CC(=O)N(Cc2ccco2)C1)c1ccc(OC(=O)c2ccccc2)cc1 (stereo unspecified)	-7.5	?	71.9*	-24.1%	33.3*
COc1ccc(C(=O)OCC(=O)NC2CCCCCC2)cc1OC	-6.6	?	/	?	/
O=S(=O)(NC1CCCC1)c1cccc(-c2nnc(-c3ccccc3)o2)c1	/	?	7.4	/	30.5*
COc1ccc(C2CC(c3cccs3)=NN2C(=O)CSc2nncn2C)cc1OC (stereo unspecified)	-27.4	7.9%	-4.8	1.4%	-2.2
CCN(CC)c1ccc(-c2nc3cnccc3n2C)cc1	10.8	22.1%	135.2*	97.5%	32.6*
COc1ccccc1C(=O)N/N=C(\C)CC(=O)Nc1ccc(Cl)cn1	35.3	20.1%	49.7*	9.2%	37.3*
CC1(C)Cc2c(ccc3ccccc23)C(=O)N1	?	?	16.2	?	11.3*
O=C(c1ccc(COc2ccccc2Cl)o1)N1CCCC1	11.1	?	24.0	-3.7%	15.5*
COc1cc2c(cc1NCc1ccc3c(c1)OCO3)oc1ccccc12	49.7	i	68.2*	68.5%	37.2*
CCN(c1ccccc1)S(=O)(=O)c1ccc(NC(=O)c2cc(=O)c3cc(C)c(C)cc3o2)cc1	1.5	/	/	/	/
S=C(NCCc1ccccn1)NC1CC2CCC1C2 (stereo unspecified)	34.5	?	42.8	23.0%	26.6*
SMILES	HCMV inh	Pf growth 96h	Shiga toxin inh	Pf growth 48h	Cycloheximide cs
Cc1cc(C(=O)CSc2ccccc2)cc(C)c1O	67.6	77.9%	70.7*	59.6%	61.0*
Cc1c(CC(=O)N2CCCCC2)c(=O)oc2cc3occ(C(C)(C)C)c3cc12	-2.0	/	/	/	/
Clc1ccc(C2=C3CCCCn4c(-c5ccccc5)c[n+](c43)C2)cc1	-9.1	?	-5.2	10.4µM*	-2.5
O=C(NCC1CCCO1)c1c[nH]c2ccc(S(=O)(=O)Nc3cccc(C(F)(F)F)c3)cc2c1=O (stereo unspecified)	47.9	/	/	/	/
CCc1c(C)c2ccc(OCC(=O)N(C)C)c(C)c2oc1=O	1.0	?	20.3	3.9%	7.1
COc1ccc2c(c1)CC(C(=O)NCCCN1CCN(c3cccc(Cl)c3)CC1)CO2 (stereo unspecified)	-35.5	/	/	/	/
Cc1ccc(OCC(=O)Nc2ccc3c(c2)OCO3)cc1C	-23.3	?	28.9*	19.4%	25.4*
Cn1cccc1CC(=O)N/N=C\c1c2ccccc2cc2ccccc12	1.2	22.0%	28.4	18.3%	-2.8
COc1ccc2c3c(c(=O)oc2c1)C1O[C@](c2ccsc2)(Cc2ccccc21)O3	/	?	i	?	6.9
COc1cc(OC)cc(C(=O)N2CCC(n3c(C)nc4cc(F)ccc43)CC2)c1	44.0	13.1µM*	-11.2	/	-1.9
Cc1cc(C)c(NC(=O)CSc2nnc(-c3ccccn3)n2N)c(Cl)c1	12.1	-0.8%	15.7	-1.8%	7.5
CCOC(=O)c1nnn(-c2nonc2N)c1-c1ccc(OC)cc1	3.3	?	-8.7	2.08µM*	-1.3
O=C(NCC1CCCO1)c1cc2c([nH]c3ccccc32)c(-c2cccc(Br)c2)n1 (stereo unspecified)	-72.3*	3.7µM*	-4.7	?	-1.9
CCN(CC)C(=S)SC1CCCCN(C(=O)c2ccccc2)C1=O (stereo unspecified)	-33.1	27.9%	57.2*	-0.5%	35.8*
CC1CCN(C(=S)NC(=O)c2ccc(C(C)(C)C)cc2)CC1	30.9	?	5.1	?	5.1
CCOc1ccc(NC(=O)c2ccc3c(c2)N(Cc2ccc(F)cc2)C(=O)CS3=O)cc1 (stereo unspecified)	-5.3	?	30.7	10.4µM*	12.4
CCN(c1cccc(C)c1)c1ncnc2c1cnn2-c1cccc(Cl)c1	4.7	/	/	/	/
Cc1cc(C)cc(NC(=O)c2ccc3nc[nH]c3c2)c1	26.7	?	63.5*	?	10.6
O/C(=C\c1ccc2ccccc2n1)c1ccncc1	-101.2*	130.8%	/	163.7%	/
CSCCC(NC(=O)c1cc(CC(C)C)oc1C)C(=O)O (stereo unspecified)	20.6	0.8%	-9.7	3.3%	-3.7
Nc1ccc(Sc2nc3ccccc3[nH]2)cc1	7.6	2.5%	4.8	19.2%	14.7
Cc1ncoc1C(=O)N1CCCC(C(=O)c2ccc(C(F)(F)F)cc2)C1 (stereo unspecified)	4.4	-6.6%	9.0	0.0%	5.8
CCOc1ccc(Nc2ccc(C(=O)O)cc2[N+](=O)[O-])cc1	42.5	?	-6.1	-1.1%[0.00184 µM]	1.3
CCCCN(CC)c1nc(-c2ccccc2F)nc2ccccc12	-9.3	/	/	/	/
CC(=O)c1cccc(NC(=O)NCCc2c[nH]c3ccccc23)c1	-82.0*	-2.6%	25.6	2.5%	12.0*
